HT1080 IDH1KD tx = HT-1080 IDH1 knockdown cell toxicity (counter line) | HT-1080 IDH1 knockdown viability, ATP luminescence, 48 h | Potency, µM (top dose mostly 46.1 µM), inactives show top-dose activity, negative = toxicity, actives largely listed as cytotoxic | 360,000 tested, 2% active | AID 686971;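 also: potency is read from the fitted curve at half-maximal effect; 0% = DMSO wells and -100% = cell-free medium wells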
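IDH1KD HT-1080 cells, 750/well, RPMI + 5% FBS; compound pinned after 2 h settling; 48 h, 37 °C; CellTiter-Glo luminescence; % activity normalised to DMSO and no-cell wells; curves fitted, classed by r2 and efficacy.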
IL1B secr inh = inflammasome signaling inhibition, IL-1 beta readout; THP-1 LPS/ATP IL-1B secretion, AlphaLISA, 16 h; stronger effect = lower value; activity change, % at 57.5 µM; 360,000 tested, 4.7% active; in the data active = activity change below about -50%; inconclusive = mostly about -30% to -49%; also: % is scaled to controls: 0 for no effect and ±100 for the full control effect
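THP-1 cells pretreated 1 hr with compounds (up to 57.5 uM final), then stimulated with LPS (250 ng/mL final) plus ATP (1.25 mM final); secreted IL-1B measured by AlphaLISA after 16 hr, decreased signal indicating inhibition.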
Giardia kill = Giardia lamblia killing | Giardia lamblia trophozoite viability | activity change, % at 7.66 µM, hits read low | 340,000 tested, 0.15% active; in the data active = activity change below about -80%; inconclusive = between about -30% and that limit;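 also: parasites exposed to compound for two days anaerobically before the ATP read; % is scaled to controls: 0 for no effect and ±100 for the full control effect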
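Media and compound were dispensed first, then trophozoites at 100 cells/well; plates sat 48 hrs at 37 deg C without oxygen before ATP luminescence reagent was added and read after 15-30 min at room temperature.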
HepG2 tox = kills HepG2 cells in TGF-b inhibitor counter-screen. 410,000 tested, 0.76% active. AID 588856. Potency, µM (top dose mostly 46.1 µM), for inactives: at the highest dose activity change, negative = cytotoxicity, actives largely listed as cytotoxic. HepG2 CAGA-GFP viability, ATP luminescence, 18 h; also: potency is read from the fitted curve at half-maximal effect
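HepG2 CAGA-GFP cells (1000/well, DMEM with 1% FBS) received compound, then TGF-beta at 500 pg/mL final, and were incubated 18 hours at 37 degrees C. Viability was read by CellTiter-Glo luminescence. Media-only wells were set as complete cell-killing and DMSO as no toxicity.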
TGFb inhibitor = blocks TGF-b signaling | HepG2 CAGA-GFP TGF-b/SMAD3 reporter, GFP fluorescence, 18 h; TGF-beta stimulated, 500 pg/mL final | Potency, µM (doses to about 46.1 µM), for inactives: top-dose activity, negative = inhibition, actives largely listed as inhibitors | 410,000 tested, 1.2% active; also: potency is read from the fitted curve at half-maximal effect; % is scaled to controls: 0 for no effect and ±100 for the full control effect; nearly all actives have a fitted effect of over 65% in size
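First, reporter cells (HEPG2 CAGA-GFP) rested 2 h at 37 degrees C. Next, compounds were pinned in and TGF-beta added to 500 pg/mL final. After 18 h, GFP was imaged per cell and summed per well.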
HT1080NT lethal = kills 2HG-producing HT-1080-NT fibrosarcoma cells. HT-1080-NT fibrosarcoma viability, CellTiter-Glo ATP luminescence, 48 h. Potency, µM (highest dose often 46.1 µM), for the others: at the top dose activity, negative = less viability, actives largely listed as cytotoxic. 360,000 tested, 1.6% active. AID 686970;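 also: NT is the 2HG producing partner of a matched IDH1 knockdown line; potency is read from the fitted curve at half-maximal effect; 0% = DMSO-treated cells and -100% = media-only wells without cells; nearly all actives have a fitted effect of over 55% in size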
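Toxicity toward the 2HG-producing NT line was scored as %Activity, normalised to DMSO and no-cell wells, from CellTiter-Glo luminescence after 48 hours' treatment.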
* hit, by the source's call; ? = inconclusive; · = not tested or not shown; ! = not active in a repeat. Rows were chosen to be rich in hits. Some 6.5% of all compounds tested hit in one or more screens of this group. Unless noted, calls follow the shape of the dose curve; as a rule, active = well fitted curve in the direction sought with a large enough effect; inconclusive = small, poorly fitted or top-dose-only effect, or another doubt; inactive = no such curve, though single readings can be large; an effect the other way counts as inactive or inconclusive.

SMILES | HT1080 IDH1KD tx | IL1B secr inh | Giardia kill | HepG2 tox | TGFb inhibitor | HT1080NT lethal
Cc1cccc(NC(=O)c2ccc([N+](=O)[O-])o2)c1C | 18.4µM* | -88.9* | -97.3* | -40.2% | ? | 23.1µM*
Cc1ccc(C2=NN=C(NC(=O)CSc3nncn3C)SC2)cc1 | ? | ? | -27.2 | 7.9% | 0.0% | ?
CC[C@@H](C)[C@@H]1CN([C@@H](C)CN2CCC[C@H]2CN2C(N)=NC[C@@H]2Cc2ccccc2)C(=N)N1CCCC1CCCC1 | 0.2% | -63.4* | -5.0 | -19.9% | -2.7% | -2.9%
CN1CCc2c(sc(NC(=O)c3cc(Cl)sc3Cl)c2C(N)=O)C1 | ? | -90.7* | 28.1 | -58.9% | -25.6% | ?
CCCC1=Nc2cc(C(=O)NC3CCCCC3)ccc2Sc2ccc(C)cc21 | · | · | · | -10.4% | ? | ·
CCCCCC(=O)N1C[C@H](n2cc(COC(=O)c3ccccc3)nn2)[C@@H](O)C[C@@H]1c1ccc(C)cc1 | ? | 6.4 | · | -32.5% | ? | ?
COc1ccc(OC)c(NC2=C(Cl)C(=O)N(Cc3ccccc3)C2=O)c1 | ? | -164.8* | 7.8 | 18.3% | -8.2% | -16.2%
COc1ccc(NC(=O)/C=C\C(=O)N(c2ccc(C(C)C)cc2)C(C(=O)NCc2ccco2)c2ccc(C)cc2)cc1 (stereo not drawn) | · | · | · | -31.7% | ? | ·
O=C1CCNc2cc3ccccc3cc21 | 16.4µM* | 18.9 | -7.9 | -42.1% | ? | -20.7%
C/C(=N\Nc1nc2ccccc2[nH]1)c1cc2ccccc2o1 | ? | -95.2* | -10.0 | -41.6% | ? | ?
CC(=O)c1ccc(NC(=O)Cc2cccs2)cc1 | -6.4% | -12.5 | -10.5 | -2.2% | -5.1% | -3.7%
N/C(Cc1ccc([N+](=O)[O-])cc1)=N\OC(=O)Cc1ccccc1 | 0.8% | 16.1 | -1.3 | -2.4% | ? | 1.6%
CC12CCC(O)CC1=CCC1C2CCC2(C)C3=NN=CC3CC12 (stereo not drawn) | 32.6µM* | 54.4 | 9.9 | 7.4% | 0.0% | ?
CC(C)(C)c1ccc(C(O)c2ncc(-c3ccc(F)cc3)[nH]2)cc1 (stereo not drawn) | ? | -66.7* | · | -70.7% | ? | ?
Cn1cc(/C=C/c2cc[n+](C)cc2)c2cc(F)ccc21 | ? | -4.1 | -5.7 | -23.4% | 124.5% | ?
N#CNC(=Nc1ccccc1F)SCc1ccc(C(=O)O)cc1 | 8.2% | 27.4 | -19.3 | -0.7% | -19.0% | 4.2%
COc1cccc(-c2nc(N3CCCCC3C)c3ccccc3n2)c1O (stereo not drawn) | ? | 9.6 | 7.0 | 1.1% | ? | ?
C=CCSc1nnc(-c2cc3c(-c4ccccc4)nn(C)c3s2)n1C | -5.4% | -62.0* | -1.6 | 3.4% | 5.5% | -12.1%
O=C(c1ccc(-c2ccccc2)cc1)C1CCCN(Cc2ccncc2)C1 (stereo not drawn) | -20.8% | -86.1* | -3.6 | -26.8% | -23.6% | ?
COc1cc(OC)nc(Nc2nc(C(N)c3ccccc3Cl)cs2)n1 (stereo not drawn) | ? | · | · | -33.3% | 25.1% | ?
Cc1c(C(=O)NC2CCN(Cc3ccccc3)C2)oc2c(Cl)cccc12 (stereo not drawn) | ? | -88.1* | 9.8 | -15.2% | 1.2% | ?
Cc1ccc(-n2cnc3c(sc4nc(N5CCOCC5)c5c(c43)CCCC5)c2=O)cc1 | 4.5% | 12.3 | 2.3 | -35.7% | ? | 1.9%
CN1CCN(c2ccc(-c3cccc(NC(=O)COc4ccc(Cl)cc4)c3)nn2)CC1 | -12.0% | -70.2* | 0.9 | 15.5% | 41.2% | 0.0%
O=C(Nc1ccc2nc3n(c(=O)c2c1)CCCCC3)c1cc([N+](=O)[O-])ccc1F | ? | -93.4* | -4.5 | 12.6µM* | ? | ?
O=C1N/C(=N\N=C\c2cccs2)SC1Cc1ccc(Cl)cc1 (stereo not drawn) | 23.1µM* | 16.0 | -7.9 | -25.5% | -19.4% | 18.4µM*
SMILES | HT1080 IDH1KD tx | IL1B secr inh | Giardia kill | HepG2 tox | TGFb inhibitor | HT1080NT lethal
Nc1nc(C(=O)N2CCOCC2)nn1S(=O)(=O)c1ccc(Cl)cc1 | 6.3% | 0.0 | -17.4 | -23.4% | -6.9% | 11.6%
C[C@H](CO)N1C[C@H](C)[C@@H](CN(C)S(C)(=O)=O)Oc2c(NC(=O)Nc3ccc4c(c3)OCO4)cccc2C1=O | -5.4% | -16.5 | -1.9 | -27.8% | -5.9% | -6.3%
CC(C)(C)[C@H]1CCC(=O)N([C@H](CSc2ccccc2)Cc2ccccc2)CC1 | 8.2% | -7.5 | 5.3 | -21.0% | 11.2µM*! | 15.3%
O=C(NC(=S)Nc1ccccc1CO)C1CCCCC1 | -3.5% | 26.9 | -0.7 | -4.2% | -4.8% | 2.1%
Cc1ccc(C(=O)/C=C/c2ccccc2)o1 | -7.6% | ? | 5.1 | -49.0% | -24.8% | -2.1%
CC(NC(=O)Nc1ccc(Cl)cc1)c1ccccc1 (stereo not drawn) | -0.8% | -3.7 | 20.0 | -32.6% | ? | -0.4%
CC(C)c1ccc(C(=O)CC2(O)C(=O)N(CCc3ccccc3)c3ccc(Cl)cc32)cc1 (stereo not drawn) | · | · | · | -103.9% | 15.8µM* | ·
O=C(CC12CC3CC(CC(C3)C1)C2)NC(=S)Nc1ccc(CN2CCOCC2)cc1 | ? | -18.7 | -10.2 | 0.1% | -3.8% | -24.4%
O=c1[nH]c(C2CCN(S(=O)(=O)c3ccccc3)CC2)nc2c1nnn2Cc1cccc(Cl)c1 | ? | -26.6 | 11.9 | -33.0% | ? | ?
COc1ccc(C(=O)NC2(C(F)(F)F)NC(=O)N(CCCc3ccccc3)C2=O)cc1OC (stereo not drawn) | -28.5% | -67.8* | 10.2 | -26.4% | ? | ?
COc1ccccc1/C=C/[C@@H]1C[C@H]2CN(Cc3cccc(Cl)c3)C(=O)[C@]23CCCN13 | -16.9% | 0.0 | 10.7 | 0.1% | ? | -11.8%
Cc1ccc(NC(=O)C2=C(c3ccccc3)S(=O)(=O)CCS2(=O)=O)cc1 | 7.31µM* | -104.0* | -15.8 | 7.08µM* | 3.55µM* | 10.3µM*
Fc1ccc(-c2n[nH]c(=S)n2Cc2ccccc2)cc1 | 8.1% | 27.6 | -0.8 | -10.3% | -0.2% | 11.9%
COc1cc(C(=O)NCCCN(C)C)ccc1OCC(=O)Nc1cccc(C(F)(F)F)c1 | ? | -53.2* | -0.4 | -22.7% | -5.5% | -16.3%
NC(c1csc(Nc2cc(Oc3ccccc3)ncn2)n1)C1CCCCC1 (stereo not drawn) | 4.61µM* | -27.3 | · | -113.5% | ? | ?
O=c1c2ccccc2oc2cc(-c3ccc4[nH]ccc4c3)ccc12 | 3.66µM* | 34.9 | -19.7 | -39.4% | ? | ?
CCN(CC)C(=O)C1CCCN(c2ccc([N+](=O)[O-])cc2/C=N/NC(=O)c2cccc([N+](=O)[O-])c2)C1 (stereo not drawn) | -0.3% | ? | 8.0 | -14.1% | 3.2% | 2.8%

High-throughput results: PubChem BioAssay, National Center for Advancing Translational Sciences (NCATS)
